Assay [1] in a line: Cytotoxicity counterscreen for inhibitors of SARS-CoV-2 cell entry (AID 1645845). Note: nearly all actives have a fitted effect of over 50% in size. The method in brief: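 ATP-content luminescence (ATPLite 1step, 15 min RT) read after 48 h compound exposure of Expi293F cells stably expressing human ACE2; normalized to cells-only wells and media-only wells.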
A general note: Counterscreens check selectivity or assay interference.

A short description of assay [2]: Primary qHTS to identify inhibitors of SARS-CoV-2 cell entry (AID 1645846). Note: nearly all actives have a fitted effect of over 45% in size. Note: potency is the fitted concentration of half-maximal effect. To be noted: activity change, negative = inhibition: at 57.1 µM (top of the series) unless noted. The method in brief:
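Data are normalized to wells receiving SARS-CoV-2-S pseudoparticles and those given bald particles. Entry signal was luciferase luminescence in stable hACE2 Expi293F cells, 48 hr post-infection, after 1 hr compound pretreatment.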

SMILES strings stand for the structures. Where “and” joins values, the source holds several entries; their conditions need not be identical. Equal entries are not always repeated. Inconclusive results are not listed. Entries that show only a call come without a potency. Calls of active or inactive are those of the source. Calls come from the whole dose curve.

For the compound `CCN(CCCCOC(=O)c1ccc(OC)c(OC)c1)C(C)Cc1ccc(OC)cc1` (stereo not drawn), the Potency result in assay [1] was “inactive”. The Potency in assay [2] is 14.1 µM (active).
As to `CCC(CN)=C(c1ccccc1)c1ccccc1`, in assay [1], the Potency result was “inactive”. Also, in assay [2], the activity change, negative = inhibition came out at 2.6%.
In the case of `C[C@]12C=CC(=O)C=C1CC[C@H]1[C@@H]3C[C@@H](O)[C@](O)(C(=O)CO)[C@@]3(C)C[C@H](O)[C@@]12F`, in assay [1], the Potency entry is “inactive”. In addition, the activity change, negative = inhibition in assay [2] is 4.58%.
In the case of `CCCc1nc(C)c2c(=O)[nH]c(-c3cc(S(=O)(=O)N4CCN(CC)CC4)ccc3OCC)nn12`, the Potency result in assay [1] was “inactive”. In assay [2], the activity change, negative = inhibition is -31% and -14%.
`c1ccc(CC2=NCCN2)cc1`: the Potency result in assay [1] and in assay [2] was “inactive” in each case.
Take `CCC(=O)c1ccc(O)cc1`: the Potency entry in assay [1] and in assay [2] was “inactive” in each case.
Take `COc1cc(NS(=O)(=O)c2ccc(N)cc2)ncn1`: the Potency result in assay [1] and in assay [2] was “inactive” each time.
Regarding `C=CCCCCCCCCC(=O)O`, the Potency entry in assay [1] and in assay [2] was “inactive” each time.
With `NCCNC(=O)c1ccc(Cl)cn1`, the Potency entry in assay [1] was “inactive”. Besides, the activity change, negative = inhibition in assay [2] was -12.8%.
As for `CC(C(O)c1ccc(O)cc1)N1CCC(Cc2ccccc2)CC1` (stereo not drawn), the Potency entry in assay [1] is “inactive”. In addition, in assay [2], the activity change, negative = inhibition is -24.3%.
For the compound `CO/N=C(/C(=O)N[C@@H]1C(=O)N2C(C(=O)O)=C(Cn3nnc(C)n3)CS[C@H]12)c1csc(N)n1`, the Potency result in assay [1] and in assay [2] was “inactive” throughout.
`O=C1CC2(CCCC2)CC(=O)N1CCCCN1CCN(c2ncccn2)CC1`: the Potency result in assay [1] was “inactive”. Further, in assay [2], the activity change, negative = inhibition amounted to 0.863%.
Turning to `CC(CNC1CCCCC1)OC(=O)c1ccccc1` (stereo not drawn), the Potency entry in assay [1] and in assay [2] was “inactive” each time.
Turning to `CCC(=O)Oc1ccc2c(c1)CC[C@@H]1[C@@H]2CC[C@@]2(C)[C@H]1C[C@@H](OC(=O)CC)[C@@H]2OC(=O)CC`, the Potency result in assay [1] and in assay [2] was “inactive” each time.
Turning to `CC[N+](CC)(CC)CCOC(=O)C(C1CCCC1)C1CCCC1`, the Potency result in assay [1] is “inactive”. In addition, the activity change, negative = inhibition in assay [2] was -6.21%.
As for `CC(O)Cn1cnc2c1c(=O)n(C)c(=O)n2C` (stereo not drawn), the Potency result in assay [1] is “inactive”. Also, the activity change, negative = inhibition in assay [2] amounted to 0.504%.
In the case of `O=C(OCC(O)CO)c1ccccc1Nc1ccnc2c(C(F)(F)F)cccc12` (stereo not drawn), the Potency result in assay [1] and in assay [2] was “inactive” each time.
For `CCOC(=O)NNc1nncc2ccccc12`, the Potency entry in assay [1] and in assay [2] was “inactive” in each case.
In the case of `CC1(C)OC[C@@H](COC(=O)CCc2ccc(OC[C@@H](O)CNCCNC(=O)N3CCOCC3)cc2)O1`, in assay [1], the Potency result is “inactive”. The activity change, negative = inhibition in assay [2] is -4.74%.
The like results for `OCCN1CCN(CCCN2c3ccccc3C=Cc3ccccc32)CC1` were, in that order, “inactive” and -17.2%.
Regarding `O=C(O)CNC(=O)c1ccccc1I`, the Potency entry in assay [1] was “inactive”. Further, in assay [2], the activity change, negative = inhibition is -21.9%.
With `O=C(O)CCNC(=O)c1ccccc1`, the Potency result in assay [1] and in assay [2] was “inactive” in each case.
As for `Nc1ccc(S(=O)(=O)Nc2cnc3ccccc3n2)cc1`, the Potency result in assay [1] and in assay [2] was “inactive” each time.
Take `CCCCC(=O)O[C@]1(C(=O)CO)[C@@H](C)C[C@H]2[C@@H]3CCC4=CC(=O)C=C[C@]4(C)[C@@]3(F)[C@@H](O)C[C@@]21C`: the Potency result in assay [1] and in assay [2] was “inactive” in each case.
For `CCC1NC(=O)c2cc(S(N)(=O)=O)c(Cl)cc2N1` (stereo not drawn), the Potency entry in assay [1] is “inactive”. Besides, the activity change, negative = inhibition in assay [2] was -25.9%.
In the case of `C[C@@H]1CCN(C(=O)[C@H](CCCN=C(N)N)NS(=O)(=O)c2cccc3c2NC[C@H](C)C3)[C@@H](C(=O)O)C1`, the Potency result in assay [1] was “inactive”. Also, the activity change, negative = inhibition in assay [2] was -11.8%.
As for `CCCc1ncc(C[n+]2ccccc2C)c(N)n1`, the Potency entry in assay [1] is “inactive”. Besides, the activity change, negative = inhibition in assay [2] was 0.0229%.
For the compound `O=C1OC(c2ccc(O)cc2)(c2ccc(O)cc2)c2ccccc21`, the Potency entry in assay [1] and in assay [2] was “inactive” each time.
On to `CCOCCn1c(N2CCCN(C)CC2)nc2ccccc21`, for which, in assay [1], the Potency result is “inactive”. Further, the activity change, negative = inhibition in assay [2] was -36.1%.
The matching figures for `Cc1cc(C)c(/C=C2\C(=O)Nc3ccccc32)[nH]1`: “inactive” and -6.25%.
The like results for `O=C(O)c1ccc(OCCCOc2ccc(C(=O)O)cc2)cc1` were, in that order, “inactive” and -2.21%.
As to `Cn1c(=O)c2c(ncn2CC2OCCO2)n(C)c1=O`, the Potency result in assay [1] is “inactive”. The activity change, negative = inhibition in assay [2] is -5.86%.
Turning to `CCOC(=O)c1ccc(NC(=O)CN2CCCCC2)cc1`, the Potency result in assay [1] is “inactive”. The activity change, negative = inhibition in assay [2] was -7.85%.
Turning to `Cc1nnc(C(=O)NC(C)(C)c2nc(C(=O)NCc3ccc(F)cc3)c(O)c(=O)n2C)o1`, the Potency result in assay [1] was “inactive”. Moreover, in assay [2], the activity change, negative = inhibition was -86.5% and -69.6%.
In the case of `CC(=O)OC[C@H]1O[C@@](COC(C)=O)(O[C@H]2O[C@H](COC(C)=O)[C@@H](OC(C)=O)[C@H](OC(C)=O)[C@H]2OC(C)=O)[C@@H](OC(C)=O)[C@@H]1OC(C)=O`, the Potency result in assay [1] was “inactive”. For the same compound, the activity change, negative = inhibition in assay [2] is -0.185%.
For `CCN(CC)C(=O)Nc1ccc(OCC(O)CNC(C)(C)C)c(C(C)=O)c1` (stereo not drawn), the Potency entry in assay [1] was “inactive”. Moreover, in assay [2], the activity change, negative = inhibition was -2.7%.
With `C[C@@H](O)[C@H](N)C(=O)O`, in assay [1], the Potency entry is “inactive”. Also, in assay [2], the activity change, negative = inhibition is 0.235% [at 27.1 µM].
With `N[C@H]1CN(c2c(F)cc3c(=O)c(C(=O)O)cn(C4C[C@@H]4F)c3c2Cl)CC12CC2` (stereo partly drawn), the Potency entry in assay [1] was “inactive”. Moreover, the activity change, negative = inhibition in assay [2] is -17.4%.
For the compound `CC(=O)[C@@]1(O)CC[C@H]2[C@@H]3C[C@H](C)C4=CC(=O)CC[C@]4(C)[C@H]3CC[C@@]21C`, the Potency result in assay [1] and in assay [2] was “inactive” in each case.
Regarding `C#CC1(O)CC[C@H]2[C@@H]3CCC4=CCCC[C@@H]4[C@H]3CC[C@@]21C` (stereo partly drawn), the Potency result in assay [1] and in assay [2] was “inactive” each time.
`Clc1ccc(Nc2nnc(Cc3ccncc3)c3ccccc23)cc1`: in assay [1], the Potency result is “inactive”. Further, the activity change, negative = inhibition in assay [2] is -4.34%.
Take `NS(=O)(=O)c1ccc(N2CCCCS2(=O)=O)cc1`: the Potency result in assay [1] and in assay [2] was “inactive” in each case.
Regarding `N[C@@H](CSCCCO)C(=O)O`, the Potency result in assay [1] and in assay [2] was “inactive” in each case.
Turning to `CCC(=O)O[C@]1(C(=O)SCF)[C@H](C)C[C@H]2[C@@H]3C[C@H](F)C4=CC(=O)C=C[C@]4(C)[C@@]3(F)[C@@H](O)C[C@@]21C`, the Potency result in assay [1] and in assay [2] was “inactive” in each case.
